Results taken from the supplement of paper PMC10849652.
Targets with a hit are over-represented here; the source holds about 7,900 in all. About 0.6% of all pairs of compound and target were hits. Unmarked numbers belong to inactive results.

Columns and labels:
Test in all cases: log2 fold change, soluble protein after heating vs DMSO (PISA); higher = thermal stabilisation; K562 cells, 10 uM, 30 min; active = over 0.2 and 3.5 SD of the protein, either way, in both replicates (recomputed)
[1] = compound: CC1=C(C=C(C=C1)NC(=O)C2=CC(=CC=C2)C(C)(C)C#N)NC3=CC4=C(C=C3)N=CN(C4=O)C
Method in brief: (§1)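 K562 cells (2×10^6 cells/mL) were treated with 10 μM compound for 30 min, and aliquots were heated for 3 min over 48°C-58°C. Pooled aliquots were extracted in PBS with 0.5% NP-40 at 4°C, and the supernatant after 21,000xg for 90 min was measured by TMTpro 16plex LC-MS/MS with channel sums equalised. Reported thermal stability, relative to control samples and from duplicates, is a log2 fold change.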

[2] = compound: CC1=C(C=C(C=C1)NC(=O)C2=CC(=CC=C2)N(C)C)NC(=O)C3=CC=C(C=C3)O
Method in brief: as §1

[3] = compound: CC1=NC(=CC=C1)C2=C(N=C(N2)C(C)(C)C)C3=CC4=NC=CN=C4C=C3
Method in brief: as §1

Nexturastat A = compound: CCCCN(Cc1ccc(C(=O)NO)cc1)C(=O)Nc1ccccc1 [Nexturastat A]
Method in brief: as §1

vemurafenib = compound: CCCS(=O)(=O)Nc1ccc(F)c(C(=O)c2c[nH]c3ncc(-c4ccc(Cl)cc4)cc23)c1F [vemurafenib]
Method in brief: as §1

[4] = compound: CCCc1cc(C)[nH]c(=O)c1CNC(=O)c1cc(-c2ccnc(N3CCN(C)CC3)c2)cc2c1cnn2C(C)C
Method in brief: as §1

givinostat = compound: CCN(CC)Cc1ccc2cc(COC(=O)Nc3ccc(C(=O)NO)cc3)ccc2c1 [givinostat]
Method in brief: as §1

barasertib = compound: CCN(CCCOc1ccc2c(Nc3cc(CC(=O)Nc4cccc(F)c4)[nH]n3)ncnc2c1)CCOP(=O)(O)O [barasertib]
Method in brief: as §1

[5] = compound: CC[C@@H]1C(=O)N(C)c2cnc(Nc3ccc(C(=O)NC4CCN(C)CC4)cc3OC)nc2N1C1CCCC1
Method in brief: as §1

[6] = compound: CC[C@H](C)N1C=C(C2=C(C=C(C=C21)C3=CN=C(C=C3)N4CCNCC4)C(=O)NCC5=C(C=C(NC5=O)C)C)C
Method in brief: as §1

epoxomicin = compound: CC[C@H](C)[C@@H](C(=O)N[C@@H]([C@@H](C)O)C(=O)N[C@@H](CC(C)C)C(=O)[C@]1(CO1)C)NC(=O)[C@H]([C@@H](C)CC)N(C)C(=O)C [epoxomicin]
Method in brief: as §1

[7] = compound: CCn1c(C(=O)N(C2CC2)C2CC2)cc2c3c(ncn3C)c(Nc3cc(C)n(C)n3)nc21
Method in brief: as §1

[8] = compound: CCn1cc(-c2ccnc3[nH]c(-c4cccc(CN(C)C)c4)cc23)c(-c2ccc(NC(=O)N(C)C)cc2)n1
Method in brief: as §1

[9] = compound: CN(C)CC(=O)Nc1ccc2[nH]c(=O)c3ccccc3c2c1
Method in brief: as §1

rosiglitazone = compound: CN(CCOC1=CC=C(C=C1)C[C@H]2C(=O)NC(=O)S2)C3=CC=CC=N3 (racemic) [rosiglitazone]
Method in brief: as §1

[10] = compound: CN1C2=C(C3=C1C(=O)N(N=C3)CC4=CC(=CC=C4)N)SC(=C2)S(=O)C
Method in brief: as §1

[11] = compound: CN1CCC(CNc2ccc3ncc(-c4cccc(OC(F)(F)F)c4)n3n2)CC1
Method in brief: as §1

[12] = compound: CC1=CC=C(C=C1)SC2=C3C=C(SC3=CN=C2)C(=O)N
Method in brief: as §1

[13] = compound: CCCS(=O)(=O)Nc1ccc(F)c(C(=O)c2c[nH]c3ncc(Cl)cc23)c1F
Method in brief: as §1

volasertib = compound: CC[C@@H]1C(=O)N(C)c2cnc(Nc3ccc(C(=O)N[C@H]4CC[C@H](N5CCN(CC6CC6)CC5)CC4)cc3OC)nc2N1C(C)C [volasertib]
Method in brief: as §1

Sequence of UniProt P36956 (P36956 whole entry, looked up): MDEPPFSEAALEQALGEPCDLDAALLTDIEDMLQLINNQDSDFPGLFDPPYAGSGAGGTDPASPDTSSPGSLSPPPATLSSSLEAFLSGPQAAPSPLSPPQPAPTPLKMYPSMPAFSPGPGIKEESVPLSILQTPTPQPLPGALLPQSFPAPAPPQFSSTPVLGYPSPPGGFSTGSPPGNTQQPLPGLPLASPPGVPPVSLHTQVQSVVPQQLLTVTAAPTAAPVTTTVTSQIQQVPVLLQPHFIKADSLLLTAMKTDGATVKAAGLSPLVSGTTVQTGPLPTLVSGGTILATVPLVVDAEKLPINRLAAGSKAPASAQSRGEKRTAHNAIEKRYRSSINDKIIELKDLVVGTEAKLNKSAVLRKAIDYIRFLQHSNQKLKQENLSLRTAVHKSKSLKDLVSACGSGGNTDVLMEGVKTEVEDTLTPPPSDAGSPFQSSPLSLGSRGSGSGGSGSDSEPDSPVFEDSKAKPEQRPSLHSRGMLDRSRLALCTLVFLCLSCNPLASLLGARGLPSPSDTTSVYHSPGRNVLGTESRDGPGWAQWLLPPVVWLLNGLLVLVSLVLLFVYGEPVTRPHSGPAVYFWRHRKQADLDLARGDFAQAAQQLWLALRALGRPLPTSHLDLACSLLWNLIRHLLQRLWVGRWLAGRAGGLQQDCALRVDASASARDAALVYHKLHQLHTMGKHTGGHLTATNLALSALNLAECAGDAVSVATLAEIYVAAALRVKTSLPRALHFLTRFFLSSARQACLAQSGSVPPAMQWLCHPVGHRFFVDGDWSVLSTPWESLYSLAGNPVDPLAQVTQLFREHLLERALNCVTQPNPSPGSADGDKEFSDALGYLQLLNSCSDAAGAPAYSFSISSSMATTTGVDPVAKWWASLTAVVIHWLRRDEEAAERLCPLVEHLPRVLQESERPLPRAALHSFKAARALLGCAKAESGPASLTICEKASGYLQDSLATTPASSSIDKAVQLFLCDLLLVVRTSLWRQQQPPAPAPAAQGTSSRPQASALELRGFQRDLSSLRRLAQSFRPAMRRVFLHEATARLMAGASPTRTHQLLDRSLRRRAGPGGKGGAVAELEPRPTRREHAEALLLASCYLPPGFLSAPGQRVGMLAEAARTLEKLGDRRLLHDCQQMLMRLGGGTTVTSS
Sequence of UniProt Q8N9U0 (Q8N9U0 whole entry, looked up): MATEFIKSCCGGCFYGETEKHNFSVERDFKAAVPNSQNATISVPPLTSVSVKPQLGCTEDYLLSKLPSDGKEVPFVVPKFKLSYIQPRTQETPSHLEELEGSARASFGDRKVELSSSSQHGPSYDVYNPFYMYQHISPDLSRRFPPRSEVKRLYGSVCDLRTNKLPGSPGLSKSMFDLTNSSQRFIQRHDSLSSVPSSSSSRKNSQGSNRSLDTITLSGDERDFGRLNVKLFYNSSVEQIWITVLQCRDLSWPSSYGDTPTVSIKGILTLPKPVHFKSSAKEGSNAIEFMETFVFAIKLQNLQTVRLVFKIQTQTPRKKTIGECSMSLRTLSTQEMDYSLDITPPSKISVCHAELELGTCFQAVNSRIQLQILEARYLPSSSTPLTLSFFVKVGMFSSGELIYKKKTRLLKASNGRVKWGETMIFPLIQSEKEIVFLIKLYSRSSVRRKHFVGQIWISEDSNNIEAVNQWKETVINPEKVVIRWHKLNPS
Sequence of UniProt Q9BYX2 (Q9BYX2 whole entry, looked up): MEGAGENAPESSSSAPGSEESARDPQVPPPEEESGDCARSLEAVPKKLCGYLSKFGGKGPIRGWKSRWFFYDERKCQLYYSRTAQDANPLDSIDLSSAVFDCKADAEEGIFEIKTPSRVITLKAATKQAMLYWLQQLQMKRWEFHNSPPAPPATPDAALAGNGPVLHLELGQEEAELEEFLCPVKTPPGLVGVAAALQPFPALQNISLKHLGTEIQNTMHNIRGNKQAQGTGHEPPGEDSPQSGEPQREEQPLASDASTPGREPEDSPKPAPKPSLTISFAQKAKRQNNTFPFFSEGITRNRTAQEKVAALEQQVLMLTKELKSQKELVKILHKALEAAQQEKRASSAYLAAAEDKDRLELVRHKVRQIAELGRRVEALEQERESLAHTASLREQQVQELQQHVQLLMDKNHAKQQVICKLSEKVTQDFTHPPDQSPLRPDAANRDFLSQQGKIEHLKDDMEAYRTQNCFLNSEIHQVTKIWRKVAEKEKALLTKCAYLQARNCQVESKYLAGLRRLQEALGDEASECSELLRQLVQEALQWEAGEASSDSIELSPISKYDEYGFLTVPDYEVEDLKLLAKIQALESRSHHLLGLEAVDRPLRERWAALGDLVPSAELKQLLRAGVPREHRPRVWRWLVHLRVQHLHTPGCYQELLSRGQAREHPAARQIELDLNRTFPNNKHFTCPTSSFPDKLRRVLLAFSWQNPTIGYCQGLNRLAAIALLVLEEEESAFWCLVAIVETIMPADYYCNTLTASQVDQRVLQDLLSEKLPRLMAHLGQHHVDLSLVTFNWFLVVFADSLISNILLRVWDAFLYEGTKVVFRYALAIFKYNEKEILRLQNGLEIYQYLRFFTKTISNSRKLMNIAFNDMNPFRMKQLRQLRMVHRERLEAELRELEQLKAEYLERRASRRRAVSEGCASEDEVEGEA
Sequence of UniProt Q969S0 (Q969S0 whole entry, looked up): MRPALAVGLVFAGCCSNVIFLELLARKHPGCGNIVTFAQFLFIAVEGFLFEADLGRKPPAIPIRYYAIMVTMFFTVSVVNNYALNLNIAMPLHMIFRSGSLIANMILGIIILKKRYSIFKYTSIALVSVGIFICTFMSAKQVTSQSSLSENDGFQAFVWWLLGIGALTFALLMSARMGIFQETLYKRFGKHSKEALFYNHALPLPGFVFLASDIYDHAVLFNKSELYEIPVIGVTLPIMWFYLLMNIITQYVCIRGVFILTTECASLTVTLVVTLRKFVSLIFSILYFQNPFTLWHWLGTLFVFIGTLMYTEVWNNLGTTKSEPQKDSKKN
Sequence of UniProt Q93075 (Q93075 whole entry, looked up): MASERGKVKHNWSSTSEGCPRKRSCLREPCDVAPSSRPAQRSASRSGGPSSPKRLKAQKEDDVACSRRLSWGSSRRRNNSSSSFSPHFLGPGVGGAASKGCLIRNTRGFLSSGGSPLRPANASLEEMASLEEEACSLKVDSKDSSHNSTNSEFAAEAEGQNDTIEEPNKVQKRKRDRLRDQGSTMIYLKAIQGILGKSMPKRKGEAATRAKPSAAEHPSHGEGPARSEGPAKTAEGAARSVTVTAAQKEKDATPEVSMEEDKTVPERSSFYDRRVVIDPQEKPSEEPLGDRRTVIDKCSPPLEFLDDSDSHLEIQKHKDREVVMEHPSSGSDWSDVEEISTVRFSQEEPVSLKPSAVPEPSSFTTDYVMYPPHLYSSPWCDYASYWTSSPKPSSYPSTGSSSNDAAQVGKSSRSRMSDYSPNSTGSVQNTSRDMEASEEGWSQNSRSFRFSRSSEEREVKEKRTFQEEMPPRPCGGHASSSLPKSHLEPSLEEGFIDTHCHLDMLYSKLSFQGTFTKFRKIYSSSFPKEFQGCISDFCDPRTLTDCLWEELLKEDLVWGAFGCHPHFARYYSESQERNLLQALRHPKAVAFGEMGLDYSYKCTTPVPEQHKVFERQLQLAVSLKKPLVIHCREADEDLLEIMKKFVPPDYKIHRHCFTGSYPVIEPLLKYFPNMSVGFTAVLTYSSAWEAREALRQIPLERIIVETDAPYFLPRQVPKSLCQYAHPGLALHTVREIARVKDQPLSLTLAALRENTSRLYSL
Sequence of UniProt Q9H4I9 (Q9H4I9 whole entry, looked up): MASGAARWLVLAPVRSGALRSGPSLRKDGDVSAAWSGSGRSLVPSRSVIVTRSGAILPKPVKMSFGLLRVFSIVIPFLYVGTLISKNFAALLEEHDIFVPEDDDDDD
Sequence of UniProt Q8IWA5 (Q8IWA5 whole entry, looked up): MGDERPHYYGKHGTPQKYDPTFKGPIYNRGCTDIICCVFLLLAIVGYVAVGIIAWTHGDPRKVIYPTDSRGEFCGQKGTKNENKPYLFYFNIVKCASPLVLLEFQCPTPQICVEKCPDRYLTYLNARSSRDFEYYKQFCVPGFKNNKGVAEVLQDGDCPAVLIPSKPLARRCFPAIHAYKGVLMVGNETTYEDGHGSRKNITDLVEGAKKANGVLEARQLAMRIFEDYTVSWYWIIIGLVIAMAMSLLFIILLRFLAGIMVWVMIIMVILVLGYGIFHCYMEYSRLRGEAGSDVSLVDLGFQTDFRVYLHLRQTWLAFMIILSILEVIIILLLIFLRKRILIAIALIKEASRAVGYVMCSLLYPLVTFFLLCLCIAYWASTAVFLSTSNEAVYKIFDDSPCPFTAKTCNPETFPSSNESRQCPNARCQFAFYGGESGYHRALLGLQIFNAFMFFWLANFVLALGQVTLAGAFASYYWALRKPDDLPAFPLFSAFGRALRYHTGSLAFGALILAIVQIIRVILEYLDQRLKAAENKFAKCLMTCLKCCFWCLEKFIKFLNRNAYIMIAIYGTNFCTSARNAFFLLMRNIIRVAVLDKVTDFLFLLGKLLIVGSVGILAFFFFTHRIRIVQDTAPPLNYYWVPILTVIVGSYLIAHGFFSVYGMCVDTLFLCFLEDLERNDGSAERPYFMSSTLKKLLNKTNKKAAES
Sequence of UniProt O94768 (O94768 whole entry, looked up): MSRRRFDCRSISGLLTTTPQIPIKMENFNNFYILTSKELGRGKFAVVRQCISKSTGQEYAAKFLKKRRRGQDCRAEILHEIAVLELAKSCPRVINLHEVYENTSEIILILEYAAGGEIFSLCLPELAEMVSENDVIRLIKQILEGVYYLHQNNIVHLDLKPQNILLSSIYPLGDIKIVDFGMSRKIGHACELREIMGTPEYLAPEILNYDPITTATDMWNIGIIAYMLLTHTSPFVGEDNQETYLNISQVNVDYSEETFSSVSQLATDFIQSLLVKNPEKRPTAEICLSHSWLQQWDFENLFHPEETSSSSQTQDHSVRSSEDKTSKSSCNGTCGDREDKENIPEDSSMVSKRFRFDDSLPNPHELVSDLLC

Target	log2 fold change [1]	log2 fold change [2]	log2 fold change [3]	log2 fold change (Nexturastat A)	log2 fold change (vemurafenib)	log2 fold change [4]	log2 fold change (givinostat)	log2 fold change (barasertib)	log2 fold change [5]	log2 fold change [6]	log2 fold change (epoxomicin)	log2 fold change [7]	log2 fold change [8]	log2 fold change [9]	log2 fold change (rosiglitazone)	log2 fold change [10]	log2 fold change [11]	log2 fold change [12]	log2 fold change [13]	log2 fold change (volasertib)
SYNE1 (UniProt Q8NF91)	-0.126	-0.051	-0.17	0.612 (active)	-0.045	-0.044	0.199	0.047	-0.01	-0.048	0.047	-0.142	-0.113	0.042	0.031	0.051	-0.208			
SMDT1 (UniProt Q9H4I9)	0.137		0.033	-0.015	0.037	-0.127		-0.021	0.08		-0.064		-0.044	0.108	-0.037	0.028	0.01			
SPIRE1 (UniProt Q08AE8)		0.013	-0.025	0.31	-0.011	-0.062	0.185	-0.014	0.125	-0.181	-0.238	-0.069	-0.116	-0.056	-0.002		-0.026			
SLC9A6 isoform 3 (UniProt Q92581)							-0.021	0.109	-0.041			0.045			-0.091	0.008		-0.152	-0.152	-0.045
SRSF6 (UniProt Q13247)	-0.012		0.126	0.248	-0.024	0.104	0.019	-0.059	0.011	0.116	-0.181	-0.004	0.028	-0.08	-0.043	0.207	0.315	-0.16	-0.058	0.174
SNX2 isoform 2 (UniProt O60749)	0		-0.039	0.484	-0.026			-0.054	-0.194		0.034			-0.161	0.076	0.086		-0.003	-0.144	-0.06
SSBP4 (UniProt U3KPY3)					-0.095	-0.028								0.049						
TBP (UniProt P20226)		-0.04	-0.071	0.163	0.02	-0.154		-0.067	0.087	0.095	-0.332			-0.227	-0.035	0.001		-0.056	-0.026	0.073
SLC39A1 (UniProt Q9NY26)							-0.157					-0.09	-0.014				-0.051			
SLC8B1 (UniProt Q6J4K2)		0.038	-0.022		-0.075		0.069	-0.167				0.09	0.091	-0.005	0.058	0.086	-0.509	-0.28	-0.021	0.156
TBC1D2 (UniProt Q9BYX2)				0.618 (active)		0.11			-0.055		-0.238		0.087				-0.019			
TCOF1 isoform 6 (UniProt Q13428)	0.148	-0.078	-0.105		0.146	0.545	-0.024	0.008	0.04	-0.132		-0.039		-0.219	-0.173					
TC2N (UniProt Q8N9U0)		0.077			0.063	-0.098				0.029				-0.194		0.073				
SPIN4 (UniProt Q56A73)			-0.601				-0.245					0.291								
SLC44A2 isoform 2 (UniProt Q8IWA5)	0.084	-0.033	-0.024	0.05	0.038	-0.029	-0.027	-0.012	0.2	0	0.053	0.014	-0.105	-0.048	-0.016	-0.154	0.259			
SYK (UniProt P43405)		0.015	-0.386	0.901 (active)	-0.097		0.307	-0.094			0.022	-0.021		-0.085	-0.006	-0.052		-0.025	-0.058	0.196
TATDN2 (UniProt Q93075)	-0.256		-0.07	0.092	0.168		-0.004	0.126	0.071	0.104	-0.096	0.044	-0.071	-0.098	0.082	0.046	-0.076	0.048	0.019	-0.008
SREBF1 isoform 4 (UniProt P36956)			0.035	0.063		-0.932 (active)	0.051	-0.071	-0.511		-0.035	-0.047			0.025	0.198				
SP2 (UniProt Q02086)	-0.032		-0.122						-0.289							0.372				
SLC35B4 (UniProt Q969S0)	0.018		-0.064	-0.061	0.062	-0.002	0.077	-0.01	-0.003	-0.041	0.044	0.042		-0.134	0.005					
SUPT5H isoform 2 (UniProt O00267)					0.232									0.149						
STK17B (UniProt O94768)			0.031				0.16	0.29				-0.099			0.07					
STK11IP (UniProt Q8N1F8)	0.095		-0.071	0.118	-0.159	0.063	-0.017	0.008	-0.224	0.103	0.069	-0.051	-0.006	0.025	0.011	0.026	-0.233	0.038	0.061	-0.517 (active)
